Giardia kill = kills Giardia lamblia; AID 540267; Giardia lamblia trophozoite viability; activity change, % at 7.66 µM, hits read low; 340,000 tested, 0.15% active; in the data active = activity change below about -80%; inconclusive = between about -30% and that limit;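 note: parasites exposed to compound for two days anaerobically before the ATP read; % is set by controls: 0 for no effect and ±100 for the full control effect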
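Anaerobic 48 hrs incubation at 37 deg C of 100 trophozoites/well with test compounds; ATPLite 1-Step luminescence, 15-30 min RT, reports cellular ATP as viability.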
Epigenetic reg = derepresses silenced GFP reporter in murine cells | murine LDR cells, GFP reporter derepression, 30 h | Potency, µM (highest dose often 53.9 µM), inactives show top-dose GFP activation, usual class: activators | 280,000 tested, 0.2% active | AID 1865; note: potency is the fitted concentration of half-maximal effect; % of control where 0% means no effect; nearly all actives have a fitted effect of over 60% in size
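Readout is the number of GFP-expressing murine LDR cells, counted by cytometry following washing. Cells were treated with compound for 30 h at 37 C; the stably integrated CMV-GFP locus is normally silent.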
B2AR arrestin = agonists driving beta-arrestin recruitment to human beta2-adrenergic receptor; P07550; beta-arrestin recruitment to beta2AR, cell-based reporter; Potency, µM (top dose mostly 46.1 µM), for the others: top-dose activation, most hits filed as activators; 330,000 tested, 0.02% active;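 note: potency is the fitted concentration of half-maximal effect; 0% = DMSO controls and full agonism = EC100 isoproterenol or metaproterenol; nearly all actives have a fitted effect of over 65% in size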
Target sequence (P07550 whole entry, looked up): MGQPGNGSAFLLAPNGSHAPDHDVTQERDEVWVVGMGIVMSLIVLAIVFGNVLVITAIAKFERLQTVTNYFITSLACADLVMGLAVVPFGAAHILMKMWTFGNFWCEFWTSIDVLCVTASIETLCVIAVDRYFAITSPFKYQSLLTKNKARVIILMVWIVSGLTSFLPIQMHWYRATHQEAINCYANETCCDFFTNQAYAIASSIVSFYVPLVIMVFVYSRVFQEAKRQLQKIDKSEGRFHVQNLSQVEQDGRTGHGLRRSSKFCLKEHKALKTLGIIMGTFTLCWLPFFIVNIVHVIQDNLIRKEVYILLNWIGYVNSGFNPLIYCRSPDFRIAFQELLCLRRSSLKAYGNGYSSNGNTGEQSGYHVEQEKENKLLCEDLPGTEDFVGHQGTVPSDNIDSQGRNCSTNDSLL
PI4K2A block = PI4K2A (human) kinase inhibition | Q9BTU6 | purified PI4K2A, ADP-Glo luminescence, 1 h; active compounds read low | activity change, negative = inhibition, % at 76.9 µM | 420,000 tested, 0.13% active; in the data active = activity change below about -50%; inconclusive = mostly about -30% to -49%;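 note: -100% = wells without enzyme as full effect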
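PI4K2A activity was measured by ADP-Glo luminescence: enzyme (4 ug/mL stock) and phosphatidylinositol (1.2 mM stock) in Tris pH 7.5/MgCl2/EGTA/Triton X-100 buffer were reacted with ATP (300 microM stock) for one hour at ambient temperature.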
p53 reactivator = mutant p53 re-activation in reporter cells; H1299 p53-A138V BP100-luciferase reporter, luminescence, 24 h; Potency, µM (titrated, usually from 92.2 µM), for the others: at the highest dose activity change, positive = activation, most hits filed as activators; 320,000 tested, 0.063% active; AID 504706; note: potency is the fitted concentration of half-maximal effect; % of control where 0% means no effect; nearly all actives have a fitted effect of over 45% in size
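H1299 (p53-null), stable ts p53-A138V + BP100-Luc; 1000 cells/well, Opti-MEM/10% FBS; cpd 4 pt, 1:5; 24 h, 37 deg C, 5% CO2; detection reagent 10 min RT; luminescence.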
Pin1 inh = blocks the human prolyl isomerase Pin1; Q13526; Pin1 FP peptide displacement, HiFluor488, 10 min; Potency, µM (highest dose often 115 µM), for inactives: at the highest dose activity, negative = inhibition, usual class: inhibitors; 390,000 tested, 0.009% active; active = well fitted inhibition curve with a large enough effect in the polarisation, with a control signal flat, not every such curve was filed as active; inconclusive = small, poorly fitted or top-dose-only effect, or effect the other way, or a change in a side signal; inactive = no such curve, though single readings can be large or run the other way; the % refers to the polarisation; note: potency is the fitted concentration of half-maximal effect; % is set by controls: 0 for no effect and ±100 for the full control effect
Target sequence (Q13526 whole entry, looked up): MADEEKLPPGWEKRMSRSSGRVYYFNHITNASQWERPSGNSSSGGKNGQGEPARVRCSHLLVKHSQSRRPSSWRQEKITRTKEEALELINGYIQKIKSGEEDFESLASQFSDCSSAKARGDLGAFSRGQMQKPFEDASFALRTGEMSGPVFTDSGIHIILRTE
An asterisk follows results filed as active; i = inactive; u = inconclusive; x = not tested or not shown; [ ] = another dose, or the depositor's remark. The list is not random: actives were taken first. Their share in the collection is about 0.44%. Unless noted, calls come from the whole dose curve; as a rule, active = well fitted curve in the direction sought with a large enough effect; inconclusive = small, poorly fitted or top-dose-only effect, or another doubt; inactive = no such curve, though single readings can be large; an effect the other way counts as inactive or inconclusive.

SMILES	Giardia kill	Epigenetic reg	B2AR arrestin	PI4K2A block	p53 reactivator	Pin1 inh
O=C(N/N=C/c1c(O)n(C2CC2)c(=S)[nH]c1=O)c1ccccc1O	-5	0%	0%	10	6.3µM*	2%
Cc1cc([N+](=O)[O-])c2ccccc2[n+]1[O-]	-88*	-1%	-1%	-3	-12%	2%
CCn1ccnc1CN1CCCC(C(=O)c2ccc(OC)cc2OC)C1 (stereo not drawn)	-25	3%	0%	5	0%	-11%
C[n+]1c2cc(N)ccc2cc2ccc(N)cc21	u	0.79µM*	x	0	x	u
O=C1NC(=O)N(c2ccc3c(c2)OCO3)C(=O)/C1=C/c1cccs1	11	22µM*	0%	-9	-4%	13%
C[C@@H]1CC2=CC(=O)CC[C@@H]2[C@H]2CC[C@@]3(C)[C@@H](CC[C@]3(C)O)[C@@H]21	x	x	x	2	x	x
O=[N+]([O-])c1ccc(N2CCCC2)c2ncccc12	6	u	0%	5	-2%	u
Cc1ncc([N+](=O)[O-])n1CCOc1nonc1N	-87*	1%	0%	3	-8%	2%
COC(=O)[C@@H]1[C@@H](O)[C@@]2(O)c3c(OC)cc(OC)cc3O[C@@]2(c2ccc(OC)cc2)[C@H]1c1ccccc1	x	3.5µM*	x	x	x	x
O=c1[nH]c(=S)n(Cc2ccco2)c(O)c1C=NCc1cccs1	27	3%	0%	-57*	-2%	u
CNC(=O)Oc1cccc(-c2cn3cc(Cl)ccc3n2)c1	u	3%	-1%	u	x	-2%
Oc1cccc2cccnc12	-13	4µM*	0%	-3	x	1%
NC(=O)c1cn(C2OC(CO)C(O)C2O)c2ncnc(N)c12 (stereo not drawn)	-14	0%	0%	-8	23%	-6%
C=C1C(=O)O[C@@H]2C[C@@H](C)[C@@H]3C=CC(=O)[C@@]3(C)[C@@H](OC(=O)CC(=O)O[C@H]3[C@@H]4C(=C)C(=O)O[C@@H]4C[C@@H](C)[C@@H]4C=CC(=O)[C@]43C)[C@H]12	-11	11%	-1%	-70*	-14%	57%
CC[C@H]1C[C@@H]2C[C@H]3c4[nH]c5ccc(OC)cc5c4CCN(C2)[C@@H]13	x	x	x	i	x	x
CC1CN(c2ccc([N+](=O)[O-])c3cccnc23)CC(C)N1 (stereo not drawn)	-86*	-1%	0%	3	-15%	4%
Cc1cccc(CN2CCN(C(=O)Cc3ccccc3)CC2)c1	-25	x	0%	3	x	-10%
COCCCNC(=O)c1c(NC(=O)c2ccco2)n(Cc2ccccc2)c2nc3ccccc3nc12	-18	-1%	0%	-57*	7%	-3%
COC[C@@H](NC(C)=O)C(=O)NCc1ccccc1	x	x	x	2	x	x
CCn1nc(-c2ccccc2)nc2c(=O)n(C)c(=O)nc1-2	-89*	u	0%	-57*	x	u
Nc1c(C(=O)NCC2CCCO2)c2nc3ccccc3nc2n1Cc1ccco1 (stereo not drawn)	-15	25µM*	-1%	-2	4%	18%
COCCNC(=O)c1c(NC(=O)c2ccc(Br)o2)n(Cc2ccccc2)c2nc3ccccc3nc12	-17	u	0%	3	-3%	24%
O=C(CCCCl)c1ccc(F)cc1	x	x	x	-6	x	x
COc1cc(C[C@@H](C)N)c(OC)cc1Br	x	x	x	i	x	x
CCCCNC(=O)c1c(N)n(CCCOC)c2nc3ccccc3nc12	-14	0%	0%	-58*	-5%	2%
SMILES	Giardia kill	Epigenetic reg	B2AR arrestin	PI4K2A block	p53 reactivator	Pin1 inh
O=C1NC(=O)N(c2ccc3c(c2)OCO3)C(=O)/C1=C/c1ccsc1	8	0%	0%	-13	0%	19%
CC(C(=O)c1ccccc1)N(C)C (stereo not drawn)	x	x	x	-1	x	x
CCn1ccnc1CN1CCCC(C(=O)c2cc(F)ccc2OC)C1 (stereo not drawn)	0	4µM*	3%	5	0%	-9%
O=c1c2ccccc2nc(-c2ccccc2)n1-n1cccc1	-16	0%	0%	-1	0%	-3%
CC1(C)CC/C(=C/c2ccc(Cl)cc2)C1(O)Cn1cncn1 (stereo not drawn)	x	x	x	i	x	x
Cc1nc2c(=O)n(C)c(=O)nc-2n(C)n1	-107*	0%	0%	-55*	-44%	u
O=[N+]([O-])c1ccc(-c2ccccc2)c([As](=O)(O)O)c1	-82*	u	7%	-2	-7%	-13%
CCN(CC)c1ccc(/C=N/c2sc3c(c2C#N)C2CCN3CC2)c(O)c1	11	2.8µM*	0%	-5	4%	u
CC1Oc2cc3c(-c4c(O)cc(O)c5c(O)c6c(cc45)OC(C)C(C)C6=O)c(O)cc(O)c3c(O)c2C(=O)C1C (stereo not drawn)	-82*	13%	0%	-21	-9%	u
C=CCC1(C(C)CC)C(=O)NC(=O)NC1=O (stereo not drawn)	x	x	x	1	x	x
Cc1ccccc1-n1c(/C=C/c2ccc(N(C)C)cc2)nc2ccccc2c1=O	-9	10µM*	x	7	x	u
Cc1ccc(/C=C/C(=O)C2C(=O)c3ccccc3C2=O)cc1	-86*	-1%	-1%	-4	u	5%
Cc1ccccc1-n1c(/C=C/c2c(C)[nH]c3ccccc23)nc2ccccc2c1=O	x	u	x	1	x	u
CCCNC(=O)c1c(N)n(Cc2ccco2)c2nc3ccccc3nc12	21	4%	-2%	-15	-7%	u
O=C1CN2CCOC2(c2ccccc2Cl)c2cc(Cl)ccc2N1 (stereo not drawn)	x	x	x	-2	x	x
O=C(O)CC1OCC=C2CN3CCC45c6ccccc6NC4C1C2CC35 (stereo not drawn)	-10	1%	-1%	-2	4%	-1%
Cc1ccc([N+](=O)[O-])[c]2c1[O][Hg]2	x	x	x	-25	x	x
O=C(O)c1ccc(=O)[nH]c1	x	x	x	-4	x	x
C=C1C(=O)OC2CC(C)C3C=CC(=O)C3(C)C(O)C12 (stereo not drawn)	16	x	x	u	x	-1%
O=C(O)CC1OCC=C2CN3CCC45C6=CC(=O)C(=O)C([N+](=O)[O-])=C6NC4C1C2CC35 (stereo not drawn)	9	2%	-1%	-61*	-5%	u
CNC(=O)Oc1ccc(-c2cn3cc(C)ccc3n2)cc1	-108*	-1%	0%	u	28%	3%
Cc1cccc(N2C(=O)NC(=O)/C(=C\c3cccn3-c3ccc(Cl)cc3)C2=O)c1	13	u	6%	-50*	-10%	21%
Nc1ncnc2c1ncn2[C@@H]1O[C@H](COP(=O)(O)CP(=O)(O)O)[C@@H](O)[C@H]1O	2	0%	x	-54*	x	-4%
ClCCCN1CCN(c2cccc(Cl)c2)CC1	x	x	x	-4	x	x
